The structures appear in SMILES notation. The panel holds about 79,000 compounds, 15% with a hit somewhere; the sample as a whole holds those more often. A number with no mark means an inactive call. Activity calls are given as the source filed them. Cut-off read from the data, not from the text of the source: active = growth inhibition above about 70%; inactive = the rest.

Assay [1] in a line: NCI Yeast Anticancer Drug Screen. Data for the rad50 strain (AID 155).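 Note: 0% = growth of vehicle-only cultures of the same strain.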 The note with it: S. cerevisiae rad50 strain growth inhibition; at 50.0 µM; active compounds read high. Put shortly: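 Genetically altered yeast (DNA repair pathway); compound treatment; growth inhibition vs vehicle ctrl.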
Assay [2] is described as follows: NCI Yeast Anticancer Drug Screen. Data for the mec2-1 strain (AID 157). The following applies: S. cerevisiae mec2-1 strain, at 50.0 µM, active compounds read high. The method, boiled down:
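Vehicle-treated cultures served as reference for growth inhibition of compound-exposed mec2-1 yeast.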

The nature of assay [3]: NCI Yeast Anticancer Drug Screen. Data for the sgs1 mgt1 strain (AID 161).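 Note: 0% = growth of cultures given vehicle only.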 The following applies: S. cerevisiae sgs1 mgt1 strain, at 50.0 µM, active compounds read high. The method, boiled down: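 Read-out: growth inhibition vs vehicle controls. Cells: mutant yeast strain deficient in DNA damage repair.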
The nature of assay [4]: NCI Yeast Anticancer Drug Screen. Data for the cln2 rad14 strain (AID 165).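 Note: 0% = growth equal to vehicle treated cultures.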 The following applies: S. cerevisiae cln2 rad14 strain, at 50.0 µM, active compounds read high. The method, boiled down:
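Each compound was tested on cln2 rad14 yeast. Inhibition of growth was calculated against vehicle-exposed controls.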

Assay [5] is described as follows: NCI Yeast Anticancer Drug Screen. Data for the bub3 strain (AID 167). The note with it: S. cerevisiae bub3 mutant strain, at 50.0 µM, active compounds read high. Put shortly: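 Yeast carrying a defined mutation is treated with each compound, and growth is compared with that of vehicle-exposed cells to give inhibition.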
Assay [6] is described as follows: NCI Yeast Anticancer Drug Screen. Data for the mlh1 rad18 strain (AID 175). The note with it: S. cerevisiae mlh1 rad18 strain growth inhibition; at 50.0 µM; active compounds read high. Put shortly:
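Vehicle-treated cultures served as the reference for growth inhibition in a yeast strain carrying DNA damage repair alterations exposed to each compound.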

As to `COc1ccc(C)c(C2=CCCCC2)c1`, the growth inhibition in assay [1] is 4.65%; in assay [2] it was 3.45%; in assay [3], -9.15%; in assay [4] it was -6.55%; in assay [5], -2.35%; in assay [6], -15.8%.

For `O=C1CCNC(=O)N1`, the growth inhibition in assay [1] was 33.7%; in assay [2], -7.35%; in assay [3] it was 4.75%; in assay [4] it was 21.1%; in assay [5] it was -10.2%; in assay [6] it was 23.4%.

For the compound `COc1ccc2c(c1)c(CO)c(CO)c[n+]2[O-]`, the growth inhibition in assay [1] is 11.7%; in assay [2], 3.1%; in assay [3], 16%; in assay [4], 2.75%; in assay [5], 11.8%; in assay [6] it was 6.15%.

In the case of `N#C/C(=C/c1cccc2ccccc12)C(N)=O`, the growth inhibition in assay [1] was 21.6%; in assay [2] it was 32.9%; in assay [3], 28.4%; in assay [4] it was 6.2%; in assay [5] it was 28.6%; in assay [6], 26.1%.

`C/C(N=NC(=S)N1CCCCC1C)=C1\C=CC=CN1O` (stereo unspecified): the growth inhibition was 49.2% in assay [1]; 4.25% in assay [2]; 54.7% in assay [3]; 89.4% (active) in assay [4]; 20.1% in assay [5]; 20.6% in assay [6].

Consider `Cc1nnnn1C12CC3CC(CC(C3)C1)C2`, for which the growth inhibition was 11.7% in assay [1]; 5.7% in assay [2]; -5.75% in assay [3]; -14.3% in assay [4]; -15.7% in assay [5]; 15.1% in assay [6].

Turning to `CCC(C#N)N(Cc1cccc(CN(C(C)=O)C(C#N)CC)c1)C(C)=O` (stereo unspecified), the growth inhibition in assay [1] is -5.9%; in assay [2] it was -11.7%; in assay [3], -4.15%; in assay [4], -29.9%; in assay [5], -25.7%; in assay [6], -43.9%.

Consider `CC1CCCCN1Cc1ccccc1COC(=O)c1ccc([N+](=O)[O-])cc1` (stereo unspecified), for which the growth inhibition is 10.6% in assay [1]; -5.05% in assay [2]; 4.8% in assay [3]; -29.1% in assay [4]; 4.05% in assay [5]; 18.6% in assay [6].

Turning to `OCC(O)COc1ccccc1F` (stereo unspecified), the growth inhibition in assay [1] is 11.5%; in assay [2] it was -6.35%; in assay [3] it was -11.2%; in assay [4] it was -13.2%; in assay [5] it was -7.5%; in assay [6] it was 10.8%.

As to `CSC1(C)CC2C(CC1N1CCCCC1)C2(C)C` (stereo unspecified), the growth inhibition in assay [1] is -28.4%; in assay [2] it was -16.4%; in assay [3], -46.4%; in assay [4] it was 5.8%; in assay [5] it was -24%; in assay [6] it was -35.9%.

Turning to `O=c1[nH]c2cc(Cl)ccc2nc1/C=C(\O)c1cccc2ccccc12`, the growth inhibition in assay [1] was 40.9%; in assay [2] it was 15.2%; in assay [3] it was 28.6%; in assay [4], 17%; in assay [5] it was 15.1%; in assay [6], 35%.

`CCC(=O)C(C)C1(C(=O)OC)NC(=S)NC(=O)C1C#N` (stereo unspecified): the growth inhibition in assay [1] was 5.4%; in assay [2] it was -4.75%; in assay [3], -15.8%; in assay [4] it was -6.4%; in assay [5], -22.1%; in assay [6], -6.1%.

In the case of `O=C1c2ccccc2C(=O)N1Nc1ccccc1`, the growth inhibition in assay [1] was 6.6%; in assay [2], 3.2%; in assay [3], 7.45%; in assay [4] it was -8.1%; in assay [5] it was 3.1%; in assay [6], 16.5%.

On to `NC(=O)C(=O)n1ncc(Cl)c(Cl)c1=O`, for which the growth inhibition in assay [1] is 2.65%; in assay [2], -3%; in assay [3], 1.05%; in assay [4], 6.55%; in assay [5], 8.25%; in assay [6], -4.1%.

As for `O=c1n(CCO)nc2n1CCCN2`, the growth inhibition in assay [1] is 7.3%; in assay [2], 10.9%; in assay [3], 7.2%; in assay [4] it was -15.8%; in assay [5], 7.5%; in assay [6], 5.6%.

Turning to `CCCCCCCCCCCCCCCCCN(C)C(=O)OCC`, the growth inhibition was 23.1% in assay [1]; -62.5% in assay [2]; -55.5% in assay [3]; -114% in assay [4]; -7.15% in assay [5]; -30.8% in assay [6].

Consider `O=NN(CC1(O)OCC(O)C(O)C1O)C(Cc1c[nH]c2ccccc12)C(=O)O` (stereo unspecified), for which the growth inhibition in assay [1] is -8.7%; in assay [2], -22.9%; in assay [3] it was -27.1%; in assay [4] it was 2.1%; in assay [5] it was -0.5%; in assay [6], -4.8%.

With `NCCCc1ccc2c(c1)OCO2`, the growth inhibition in assay [1] is 42.2%; in assay [2], 6.45%; in assay [3], 36%; in assay [4], 47.7%; in assay [5], 30.4%; in assay [6] it was 50.5%.

For the compound `CCC(C)NC(=O)/C=C/C(=O)NC(C)CC` (stereo unspecified), the growth inhibition is 5.4% in assay [1]; -4.25% in assay [2]; -5.75% in assay [3]; -29.7% in assay [4]; 4.95% in assay [5]; 8.5% in assay [6].

As to `Cc1ccccc1CCCC(C(=O)O)C(=O)O`, the growth inhibition in assay [1] is -18.8%; in assay [2] it was -7.75%; in assay [3] it was 10.8%; in assay [4], -2.8%; in assay [5], -1.55%; in assay [6] it was 1.75%.

Regarding `Cc1cnc(Br)c(Br)c1`, the growth inhibition in assay [1] was 2.85%; in assay [2], 0.8%; in assay [3] it was 3.45%; in assay [4] it was 15.9%; in assay [5], 5.1%; in assay [6], 13.1%.
